Reference: PubChem BioAssay AID485314 (National Center for Advancing Translational Sciences (NCATS), 2010)
The campaign covered roughly 340,000 compounds. About 4,500 (1.3%) were called active. Roughly 5% stayed inconclusive and do not appear here. Calls come from the whole dose curve; as a rule, active = well fitted inhibition curve with a large enough effect; inconclusive = small, poorly fitted or top-dose-only effect, or another doubt; inactive = no such curve, though single readings can be large or run the other way. What follows is part of a selection rich in actives, with near analogues and random picks from the rest.

target: DNA polymerase beta (Homo sapiens) (UniProt P06746); assay: qHTS Assay for Inhibitors of DNA Polymerase Beta; conditions: Pol beta primer extension/strand displacement, fluorescence kinetic; series mostly up to 114 µM; activity change, negative = inhibition: at the top concentration
How it was run: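 Pol beta (10 nM) was preincubated with compound for 15 min at room temperature. The reaction was then started with 50 nM substrate and read immediately and after a further 10 min at room temperature.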
% is set by controls: 0 for no effect and ±100 for the full control effect; potency is the fitted concentration of half-maximal effect.

Potency, active:
COc1ccc(/C=N\NC(=O)c2sc(N)nc2C)cc1OC 17.8 µM
COc1ccccc1OCCOc1ccc(/C=N/n2cnnc2)cc1 44.7 µM
Cc1nc2ccc(C(=O)N/N=C/c3ccc(O)cc3)cc2[nH]1 17.8 µM
COc1ccccc1C(=O)OCc1cc(=O)n2nc(-c3cccs3)sc2n1 17.8 µM
CCC(c1nnnn1C1CCCC1)N1CCN(C(=O)c2ccco2)CC1 (stereo not given) 44.7 µM
COc1ccc(OC)c(NC(=O)Cc2cccs2)c1 50.1 µM
Cc1ccc(N=C2NC(=O)/C(=C/C=C/c3ccco3)S2)cc1C 10 µM
C[N+](C)(CCCCCC[N+](C)(C)CCCN1C(=O)c2cccc3cccc(c23)C1=O)CCCN1C(=O)c2cccc3cccc(c23)C1=O 2.38 µM
C/C(=N\Nc1ccc(S(N)(=O)=O)cc1[N+](=O)[O-])c1cccs1 11.2 µM

Activity change, negative = inhibition, inactive:
CCC(=O)Nc1cccc(C(=O)OCc2cc(=O)n3nc(CC)sc3n2)c1 -0.24%
CCc1nn(CC(=O)N2CCN(CC)CC2)c(=O)c2cccn12 1.16%
COc1ccc(N2CCN(c3nc(-c4ccccc4F)nc4ccccc34)CC2)cc1 -10.7%
S=C(NCc1ccc2c(c1)OCO2)NCc1ccco1 1.93%
O=C(Cc1ccc(Cl)cc1)NC1CCS(=O)(=O)C1 (stereo not given) -17.6%
CC(C)(C)OC(=O)N1CCC(c2c(C(=O)Nc3ccc4c(c3)OCO4)cnn2-c2ccccc2)CC1 -11.1%
CCOc1ccc(Nc2nc(Cc3nnc(SCC(=O)NC4CCCC4)n3C)cs2)cc1 19.3%
Cc1ccc(NNC(=O)C2CCC2)cc1C -17.5%
COc1cc(/C=C2/C(=O)NN(c3ccc(F)cc3)C2=O)cc([N+](=O)[O-])c1O -29.4%
CN(c1ccccc1)S(=O)(=O)c1ccc(Cl)c(C(=O)OCC(=O)NCc2ccco2)c1 -98.4%
COc1ccc(NC(=O)Cn2nnc(C(=O)NCCc3ccc(OC)c(OC)c3)c2N)cc1 0.0268%
Cc1ccc(-c2nnc(Nc3cccc(Br)c3)c3ccccc23)cc1S(=O)(=O)NCC1CCCO1 (stereo not given) 21.3%
O=C(Nc1ccc(S(=O)(=O)N2CCCCC2)cc1)c1cnccn1 -16.3%
Cc1c(NC(=O)C(C)(C)C)cccc1-c1nc2ccccc2s1 -25.5%
CCOC(=O)c1c(NC(=O)c2ccc(S(=O)(=O)N(CC)CC)cc2)sc2c1CCCCC2 -0.222%
Cc1cccc(-n2ccnc2SCC(=O)Nc2cccc3ccccc23)c1C 10.7%
CCOc1nc(NCCN2CCOCC2)nc(Nc2ccc(C)cc2)n1 32%
O=C(N/N=C/c1ccccn1)c1cccc(NC(=O)c2ccc(Cl)cc2)c1 32.1%
O=c1c2ccccc2oc2nc(C3CCCCC3)n(Cc3ccco3)c(=O)c12 -1.37%
Cc1ccc(NC(=O)CCCn2c(=O)c3cccn3c3ccccc32)cc1Cl 3.08%
CC(C)Cn1c(=O)c2ccccc2n2c(-c3cccc(Cl)c3)nnc12 23%
CCC(CC)c1nnc(NC(=O)/C=C/c2ccco2)s1 -1.2%
O=c1[nH]n2c(-c3ccccc3)nc(O)c2c2ccccc12 34.8%
COc1ccccc1OCC(=O)Nc1nnc2n1CCS2 -20.4%
COc1ccc2oc(C(=O)NCC(Cc3ccccc3)N(C)C)c(C)c2c1 (stereo not given) 22.1%
CN1C=CC=C/C1=C1\SC(=S)N(Cc2ccccc2)C1=O 6.67%
O=C(COC(=O)c1ccco1)NCc1ccc(Cl)cc1 -9.59%
CCc1nnc(SCC(=O)Nc2cc(OC)ccc2OC)nc1CC 23.5%
CSc1nn(Cc2cccc(C)c2)c(N)c1S(=O)(=O)c1ccccc1 -2.02%
COc1ccc(N2CCN(Cc3nc4c(c(=O)[nH]c(=O)n4C)n3Cc3ccc(Cl)cc3)CC2)cc1 -17.7%
Cc1cccc(C(=O)OCC(=O)Nc2ccc(F)cc2)c1 -11.2%
Cc1cc(C)cc(N(CC(=O)NCCSCc2ccco2)S(C)(=O)=O)c1 0.739%
O=C(OCc1cc(=O)n2nc(C3CC3)sc2n1)c1ccccc1Cl 15.1%
CCCCc1nn2c(=O)cc(COC(=O)c3cccc(NC(=O)COc4ccccc4)c3)nc2s1 1.33%
CCCN(CCC)C(=O)C1CCCN(c2ncnc3c2nc2n3CCCCC2)C1 (stereo not given) 14.9%
Cc1ccc(C(=O)NNC(=O)c2cccs2)cc1 23.2%
Cc1ccsc1-c1cc(C(=O)O)c2c(ccc3ccccc32)n1 13.8%
CC(=O)OC1=C(C(C)=O)N(Cc2ccccc2)S(=O)(=O)c2ccccc21 18.8%
NS(=O)(=O)c1ccc(NC(=S)Nc2ccc(Br)c(Cl)c2)cc1 -1.82%
CCOC(=O)c1c(C)oc2nc(C)nc(N3CCN(c4ccc(OC)cc4)CC3)c12 -15.6%
O=C(CSC1=NCCS1)Nc1nc(-c2ccccc2)cs1 16.3%
